The source of these data is PubChem BioAssay (NCATS).

Each structure is given as a SMILES string. Inconclusive results are not listed. Active and inactive are the calls of the source. Calls come from the whole dose curve; as a rule, active = well fitted curve in the direction sought with a large enough effect; inconclusive = small, poorly fitted or top-dose-only effect, or another doubt; inactive = no such curve, though single readings can be large; an effect the other way counts as inactive or inconclusive.

Assay [1] deals with Glutathione peroxidase 1 (Homo sapiens) (UniProt P07203). Kind of assay: Primary qHTS Assay for Inhibitors of Recombinant Selenoprotein Glutathione Peroxidase 1 (GPX1) (AID 1845191). For activity, negative = inhibition: % is set by controls: 0 for no effect and ±100 for the full control effect. Note: nearly all actives have a fitted effect of over 65% in size. The method, boiled down: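 GR-coupled readout: NADPH consumption tracked by fluorescence, ex 340/em 450 nm, at t=0 and after 15 min at RT. Final mix 10 nM GPX1, 1 mM GSH, 0.5 mM CHP, 0.5 mM NADPH, 100 nM GR, 0.01% BSA, following 30 min enzyme–compound preincubation.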

Assay [2] concerns the target Phospholipid hydroperoxide glutathione peroxidase GPX4 (Homo sapiens) (UniProt P36969). The experiment in a line: Primary qHTS Assay for Inhibitors of Recombinant Selenoprotein Glutathione Peroxidase 4 (GPX4) (AID 1845192). For activity change, negative = inhibition: series mostly up to about 50 µM; % is set by controls: 0 for no effect and ±100 for the full control effect. Note: nearly all actives have a fitted effect of over 65% in size. An outline of the steps:
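Steps: GPX4 plus compound, 30 min RT; add GR/GSH/NADPH master mix; start with cumene hydroperoxide; read 340/450 nm fluorescence at 0 and 15 min. Finals were 200 nM GPX4, 1 mM GSH, 0.5 mM CHP, 0.5 mM NADPH, 100 nM GR.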

The target of assay [3] is Luciferin 4-monooxygenase (Photinus pyralis) (UniProt P08659). Kind of assay: Primary firefly luciferase (FLuc) qHTS assay for identification of artifact compounds. (AID 1845220).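 For activity change, negative = inhibition: series mostly up to about 54 µM; plate controls were DMSO vehicle for no effect and no enzyme for full effect.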 Note: nearly all actives have a fitted effect of over 60% in size. The method, boiled down:
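Enzymatic FLuc inhibition assay: compounds pre-exposed to luciferin/ATP (10 uM each) for 15 min, then purified P. pyralis enzyme at 10 nM added. Read-out: luminescence at 5 min.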
(Quantitative high-throughput screening tests each substance at several concentrations.)

Assay [4] in a line: Primary fluorescence-based thiol-reactive (MSTI) qHTS assay for identification of artifact compounds. (AID 1845221).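 For activity change, negative = thiol reactive: series mostly up to about 54 µM; thiol-reactive compounds lower the probe fluorescence signal.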 Note: nearly all actives have a fitted effect of over 65% in size. Note: potency is the fitted concentration of half-maximal effect. An outline of the steps: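 Probe: MSTI 4 uM, PBS pH 7.4, 2% DMSO. Incubation 1 h, RT, light-protected. Readout fluorescence 525/598 nm.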
Assay [5] deals with Nanoluciferase (engineered Oplophorus gracilirostris luciferase). The experiment in a line: Primary Nanoluciferase (NLuc) qHTS assay for identification of artifact compounds. (AID 1845222).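 Note: NLuc secreted into diluted conditioned medium of S16 cells; series mostly up to about 54 µM; 0% = DMSO and -100% = no enzyme.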 The method, boiled down:
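S16 cell supernatant NLuc, 1:55; cpds qHTS; 15 min RT dark; Nano-Glo substrate 1:100, 5 min; luminescence; Hill fit of % inhibition.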

Assay [6] can be described thus: Primary redox qHTS assay for identification of artifact compounds. (AID 1845223).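 Note: 0% = DMSO and 100% = reference compound.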 The method, boiled down: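 Redox-cycling detection via DTT (250 uM final) oxidation coupled to Amplex Red (25 uM)/HRP (250 mU/mL) in HBSS. 15 min preincubation plus 30 min after DTT, room temperature. Ex/Em 525/598 nm; 4-parameter Hill fit against DMSO and 10 uM DA3003.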

Sequence of Phospholipid hydroperoxide glutathione peroxidase GPX4 (Homo sapiens) (P36969 whole entry, looked up): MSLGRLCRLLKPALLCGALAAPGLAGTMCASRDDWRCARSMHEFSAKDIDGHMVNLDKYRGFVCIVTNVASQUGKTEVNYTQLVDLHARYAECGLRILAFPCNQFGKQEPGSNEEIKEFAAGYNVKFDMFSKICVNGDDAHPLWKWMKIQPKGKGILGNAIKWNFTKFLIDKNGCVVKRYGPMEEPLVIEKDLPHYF
Sequence of Glutathione peroxidase 1 (Homo sapiens) (P07203 whole entry, looked up): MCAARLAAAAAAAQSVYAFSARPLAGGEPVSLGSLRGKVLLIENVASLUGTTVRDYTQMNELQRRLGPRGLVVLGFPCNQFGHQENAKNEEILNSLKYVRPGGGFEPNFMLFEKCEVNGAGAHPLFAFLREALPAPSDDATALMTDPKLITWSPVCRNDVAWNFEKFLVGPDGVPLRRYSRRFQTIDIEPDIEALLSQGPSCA

In the case of `CC(=O)OC(C)(C)/C=C/C(=O)C(C)(O)C1C(O)CC2(C)C3CC=C(C(C)(C)C(=O)O)C(CC(=O)O)C3(C)C(=O)CC12C` (centres undefined), the Potency result in assay [1], in assay [2], in assay [3], in assay [4], in assay [5] and in assay [6] was “inactive” throughout.

On to `COc1cc([C@H]2O[C@H](c3cc(OC)c4c(c3)OCO4)[C@H](C)[C@H]2C)cc(OC)c1OC`, for which the Potency result in assay [1], in assay [2], in assay [3], in assay [4], in assay [5] and in assay [6] was “inactive” each time.

`C/C=C/CCC1Cc2cc(O)c(CCCC)c(O)c2C(=O)O1` (centres undefined): the Potency result in assay [1], in assay [2], in assay [3], in assay [4], in assay [5] and in assay [6] was “inactive” each time.

For `COc1ccncc1C(=O)NC(=O)Nc1ccc(-c2ccccc2)c(C(F)(F)F)c1`, the Potency result in assay [1], in assay [2], in assay [3], in assay [4], in assay [5] and in assay [6] was “inactive” in each case.

Regarding `O=C(NCC1(N2CCN(c3ccccc3)CC2)CCOCC1)c1cccnc1Sc1ccccc1`, the Potency result in assay [1], in assay [2], in assay [3], in assay [4], in assay [5] and in assay [6] was “inactive” each time.

In the case of `COc1cc(C[C@H]2C(=O)OC[C@@H]2Cc2ccc(OC)c(OC)c2)ccc1O`, the Potency entry in assay [1], in assay [2], in assay [3], in assay [4], in assay [5] and in assay [6] was “inactive” each time.

Turning to `Cc1ccnn1-c1ccc(C(=O)N2CCN(S(=O)(=O)c3ccc(Cl)c(C(F)(F)F)c3)CC2)cc1`, the Potency result in assay [1], in assay [2], in assay [3], in assay [4], in assay [5] and in assay [6] was “inactive” throughout.

As to `CC12CCC3C1C(c1c(cc(O)c(C(=O)c4ccccc4)c1O)O2)C3(C)C` (centres undefined), the Potency entry in assay [1], in assay [2], in assay [3], in assay [4], in assay [5] and in assay [6] was “inactive” in each case.

Turning to `CCC(C)C(=O)OC1C(C)C2(O)C(C=C(CO)CC3(O)C(=O)C(C)=CC32)C2C(C)(C)C12OC(=O)C(C)C` (centres undefined), the Potency result in assay [1], in assay [2], in assay [3], in assay [4], in assay [5] and in assay [6] was “inactive” throughout.

For `CCC(C)CNCC(=O)N1CCC2SC=CC2C1COc1cccc(C)c1` (centres undefined), the Potency entry in assay [1], in assay [2], in assay [3], in assay [4], in assay [5] and in assay [6] was “inactive” each time.

For `COc1ccc(Sc2ccc(NC(=O)c3ccccc3Cl)cc2C#N)cc1`, the Potency result in assay [1], in assay [2], in assay [3], in assay [4], in assay [5] and in assay [6] was “inactive” each time.

In the case of `CC1OC(OC2C(O)COC(O[C@@H]3[C@@H](O)[C@@H](O)[C@H](OC4C(OC(=O)[C@]56CCC(C)(C)CC5C5=CCC7[C@@]8(C)C[C@H](O)[C@H](OC9OC(CO)C(O)C(O)C9O)[C@@](C)(CO)C8[C@H](O)C[C@@]7(C)[C@]5(C)CC6)OCC(O)C4O)O[C@H]3C)C2O)C(O)C(O)C1O` (some centres undefined), the activity, negative = inhibition was -4.86% [at 9.52 µM] (inactive) in assay [1] and -5.56% [at 11.6 µM] (inactive) in assay [5]. Moreover, the activity change, negative = inhibition was -9.45% [at 9.73 µM] (inactive) in assay [2] and -14.3% [at 11.6 µM] (inactive) in assay [3]. For the same compound, in assay [4], the activity change, negative = thiol reactive was 417% [at 11.5 µM] (inactive). Moreover, in assay [6], the redox activity (% of DA3003) was 3.65% [at 11.5 µM] (inactive).

On to `O=C(NCCCn1ccnc1)c1cc(-c2ccco2)on1`, for which the Potency entry in assay [1], in assay [2], in assay [3], in assay [4], in assay [5] and in assay [6] was “inactive” in each case.

On to `O=C(Nc1ccnc(NC(=O)C2CC2)c1)c1c(Cl)cccc1Cl`, for which the Potency result in assay [1], in assay [2], in assay [3], in assay [4], in assay [5] and in assay [6] was “inactive” throughout.

With `O=C(Nc1ccccc1)N1CCN(c2nc(-c3ccccc3)ns2)CC1`, the Potency result in assay [1], in assay [2], in assay [3], in assay [4], in assay [5] and in assay [6] was “inactive” throughout.

In the case of `NC(=O)C1=CC2C3C=CC2C(OC3=O)O1` (centres undefined), the Potency result in assay [1], in assay [2], in assay [3], in assay [5] and in assay [6] was “inactive” throughout. Moreover, in assay [4], the Potency is 15.8 µM (active).

With `N#Cc1cc(C2=Nc3ccc(Br)cc3NC(=O)C2)ccn1`, the Potency entry in assay [1], in assay [2], in assay [3], in assay [4], in assay [5] and in assay [6] was “inactive” in each case.

Take `C=C1C(=O)OC2CC3(C)C(O)C(=O)C=C(C)C3CC12` (centres undefined): the Potency result in assay [1], in assay [2], in assay [3], in assay [5] and in assay [6] was “inactive” in each case. In assay [4], the Potency was 2.67 µM (active).

Regarding `C/C=C/C1=CC2=C(CO1)C(=O)C(C)(OC(=O)c1c(C)cc(O)cc1OC)C(O)C2` (centres undefined), the Potency entry in assay [1], in assay [2], in assay [3], in assay [4], in assay [5] and in assay [6] was “inactive” in each case.

As for `C=C1CC[C@@H]2[C@](C)(CO)[C@H](O)CC[C@@]2(C)[C@@H]1C/C=C1/C(=O)OCC1O` (some centres undefined), the Potency entry in assay [1], in assay [2], in assay [3], in assay [4], in assay [5] and in assay [6] was “inactive” each time.

In the case of `CC(C)OC(=O)N1CCC(Oc2ncnc3c2cnn3-c2ccc(S(C)(=O)=O)cc2F)CC1`, the Potency entry in assay [1], in assay [2], in assay [3], in assay [4], in assay [5] and in assay [6] was “inactive” in each case.

In the case of `C=C1C(=O)OC2/C=C(\C)CC3C=C(CC/C=C(\C)CCC12)C(=O)O3` (centres undefined), the Potency entry in assay [1], in assay [2], in assay [3], in assay [4], in assay [5] and in assay [6] was “inactive” throughout.

For `COc1cc(/C=C2\CCCN([C@@H](C)c3ccc(F)cc3)C2=O)ccc1-n1cnc(C)c1`, the Potency entry in assay [1], in assay [2], in assay [3], in assay [4], in assay [5] and in assay [6] was “inactive” in each case.

`C=C(C)C(=O)O[C@H]1C[C@@](C)(O)C2(O)CCC(C)(/C=C3/OC(=O)C(COC)=C31)O2` (some centres undefined): the Potency entry in assay [1], in assay [2], in assay [3], in assay [4], in assay [5] and in assay [6] was “inactive” each time.
